Hits are enriched below; roughly 2.4% of the tested compounds scored in any of these assays.
EP2 modulator = modulates human prostaglandin E2 receptor EP2 signaling; P43116; EP2-expressing cells, cAMP HTRF FRET, PGE2 co-stimulation; induction, % at 25 µM; 260,000 tested, 0.83% active;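 active = compounds whose cAMP rise, as percent of the full-agonist control response, exceeds 60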;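 also: rat C6 glioma line stably carrying human EP2 under a CMV promoter; the protocol text gives 20 µM as final concentration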
p97 inhibitor = human p97 ATPase inhibition. P55072. recombinant p97 ATPase, Kinase-Glo ATP luminescence, 3 h. inhibition, % at 8 µM. 220,000 tested, 0.42% active; in the data active = inhibition above about 15%
Target sequence (P55072 whole entry, looked up): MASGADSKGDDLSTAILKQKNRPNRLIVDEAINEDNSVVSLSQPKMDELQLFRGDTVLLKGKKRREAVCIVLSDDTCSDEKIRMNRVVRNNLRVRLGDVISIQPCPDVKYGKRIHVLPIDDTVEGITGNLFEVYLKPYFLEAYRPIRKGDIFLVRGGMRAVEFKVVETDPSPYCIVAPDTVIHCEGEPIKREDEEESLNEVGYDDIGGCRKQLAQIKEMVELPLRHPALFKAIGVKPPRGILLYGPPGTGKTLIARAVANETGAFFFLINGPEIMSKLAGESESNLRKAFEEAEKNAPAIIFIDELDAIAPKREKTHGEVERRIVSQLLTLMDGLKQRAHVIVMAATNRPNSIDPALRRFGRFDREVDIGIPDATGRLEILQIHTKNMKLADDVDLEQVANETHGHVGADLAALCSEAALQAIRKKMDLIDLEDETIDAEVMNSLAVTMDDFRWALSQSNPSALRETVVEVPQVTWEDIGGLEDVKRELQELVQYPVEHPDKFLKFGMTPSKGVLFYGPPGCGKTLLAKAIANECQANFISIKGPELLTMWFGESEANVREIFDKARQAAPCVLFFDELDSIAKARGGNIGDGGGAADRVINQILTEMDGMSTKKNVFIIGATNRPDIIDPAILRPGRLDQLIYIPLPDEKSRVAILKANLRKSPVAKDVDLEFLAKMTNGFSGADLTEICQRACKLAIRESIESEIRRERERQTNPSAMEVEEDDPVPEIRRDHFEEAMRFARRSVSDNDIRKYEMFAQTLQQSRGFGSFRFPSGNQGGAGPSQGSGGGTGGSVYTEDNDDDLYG
Hck-Nef inh = human Hck-Nef kinase inhibition | P08631 | Recombinant Hck-YEEI plus Nef, Z-Lyte FRET kinase assay | inhibition, % at 20 µM | 220,000 tested, 0.68% active | AID 463187;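 active = Hck-Nef kinase inhibition above about 50%, limit read from the data; inactive = inhibition below that limit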
Arbovirus inh = blocks arbovirus infection. arbovirus infection cell-based antiviral screen. inhibition, % at 10 µM. 200,000 tested, 0.37% active; in the data active = inhibition above about 30%
PGE2 EP2 inh = blocks the human prostaglandin E2 receptor EP2; C6 glioma cells expressing human EP2, cAMP TR-FRET; cells stimulated with saturating PGE2; inhibition, % at 25 µM; 260,000 tested, 0.52% active;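 active = percent inhibition above 40 after rounding to a whole number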;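 also: rat C6 glioma host cells with rolipram phosphodiesterase inhibitor present; the protocol text gives 20 µM as final concentration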
Numbers stand for hits; n = inactive; x = no result shown; ! = not active in a repeat.

SMILES	EP2 modulator	p97 inhibitor	Hck-Nef inh	Arbovirus inh	PGE2 EP2 inh
CSc1nc(-c2ccccc2)c(C#N)c(=O)[nH]1	n	n	n	x	n
CCC(=O)Nc1sc2c(c1C#N)CCCCC2	62	n	n	n	n
CCOC(=O)CSc1nc2c(sc(=S)n2-c2ccccc2)c(=O)[nH]1	n	n	n	n	n
O=c1[nH]ncc(NCCc2ccccc2)c1Cl	n	n	n	n	n
Oc1cc(-c2ccccc2)c2ccccc2c1	61	n	n	n	n
O=C(O)c1ccc(COc2ccccc2/C=C2\NC(=O)N(Cc3ccccc3)C2=O)cc1	n	n	n	n	n
Cc1cc(NCCCCO)n2c(nc3ccccc32)c1C#N	n	n	59	n	n
O=C1c2ccccc2C(Nc2cccc(C(F)(F)F)c2)N1Cc1ccco1 (stereo unspecified)	61	n	n	n	n
O=C(COc1ccc2ccccc2c1)NNC(=O)Cc1ccccc1	n	n	n	n	63
Cc1ccc(NC(=O)c2ccco2)c(NC(=O)c2ccccc2)c1	n	x	x	x	n
O=C(c1cccnc1)C1CCN(C(=O)c2ccco2)CC1	n	x	x	x	n
COc1ccccc1-c1cc(-c2cc(Cl)ccc2O)n[nH]1	n	n	n	n	n
S=C1NCN2CCN(CC2)CNC(=S)C(=S)NCN2CCN(CC2)CNC1=S	n	x	x	x	48
CC(=O)c1ccc(N(C(=O)Cc2cccs2)C(C(=O)NC2CCCC2)c2cccs2)cc1 (stereo unspecified)	n	x	x	x	n
Cc1nn(CC(O)Cn2c3c(c4ccccc42)CCN(C)C3=O)c(C)c1Br (stereo unspecified)	n	n	n	36	n
CC1CCN(C(c2ccc(N(C)C)cc2)c2nnnn2C(C)(C)C)CC1 (stereo unspecified)	n	n	n	n	n
c1ccc(CN(Cc2ccccc2)c2nn[nH]n2)cc1	n	n	n	n	n
Cc1ccc2c(c1)cc(C)c1nn(Cc3cccnc3)c(=O)n12	n	x	x	x	x
O=C(O)C[C@@H]1C(=O)O[C@@H]2C(COC(=O)c3cc(O)c(O)c(O)c3)O[C@@H](OC(=O)c3cc(O)c(O)c(O)c3)[C@@H](OC(=O)c3cc(O)c(O)c4c3[C@H]1[C@H](O)C(=O)O4)[C@H]2OC(=O)c1cc(O)c(O)c(O)c1 (stereo partly specified)	n	x	102	x	x
COc1ccc(C2(NC(=O)COc3ccc4nncn4n3)CCCCC2)cc1	n	x	x	x	n
CC(=O)Nc1ccc(-c2cc(NC(C)=O)n(-c3ccccc3)n2)cc1	n	n	n	n	n
COc1ccc(-c2nc3c4ccccc4ccn3c2CN2CCCCC2)cc1	n	n	n	n	n
CCN1CCN(C(c2cc3cc(C)cc(C)c3[nH]c2=O)c2nnnn2CCOC)CC1 (stereo unspecified)	n	x	x	x	n
COc1cccc2c(=O)c3ccoc3n(C)c12	n	n	n	n	n
CC(=O)O[C@H]1CC[C@@]2(C)C(=CC[C@@H]3[C@H]4CC[C@@H](c5cc(C(F)(F)F)n(C(C)=O)n5)[C@]4(C)CC[C@H]32)C1	n	x	x	x	42
SMILES	EP2 modulator	p97 inhibitor	Hck-Nef inh	Arbovirus inh	PGE2 EP2 inh
CCC(=O)Nc1ccc(NC(=O)CSc2nc(C3CC3)nc3sc4c(c23)CCCC4)cc1C	n	x	x	x	n
Oc1ccc(Cl)cc1-c1cc(-c2ccccc2)n[nH]1	n	n	n	33	n
CCSc1nc(-c2ccccc2)c(C#N)c(=O)[nH]1	n	n	n	n	49.6
Cc1cc(C)c2cc(CN(Cc3cccs3)C(c3nnnn3C(C)(C)C)C(C)C)c(=O)[nH]c2c1 (stereo unspecified)	61.4	x	x	x	n
CSc1nc(NCCOCCO)c2sc3nc(-c4ccco4)c4c(c3c2n1)CCC4	n	n	81	n	n
O=C(COC(=O)[C@@H]1CCCN1S(=O)(=O)c1ccc(Cl)cc1)NC12CC3CC(CC(C3)C1)C2	n	n	n	n	67.9
COc1ccc(-c2noc(COc3ccc4c(c3)OCO4)n2)cc1	n	n	n	n	99.3
Cn1cnc([N+](=O)[O-])c1Sc1nc(N)nc2c1ncn2Cc1ccccc1	n	x	x	x	53
COc1ccc(C(=O)N2CCC(C(=O)c3nccs3)CC2)cc1OC	n	x	x	x	x
COc1cc2cc(C(c3nnnn3Cc3ccc(F)cc3)N3CCC(O)CC3)c(=O)[nH]c2cc1OC (stereo unspecified)	n	x	x	x	n
CC1(C)Cc2cccc(C(=O)Nc3ccc(F)cc3F)c2O1	82.0	n	n	x	n
COC(=O)c1cccc(S(=O)(=O)N(Cc2cccs2)Cc2cc3cc(OC)ccc3[nH]c2=O)c1	n	x	x	x	46
COc1cccc2c(=O)c3c(cnn3C)n(C)c12	n	n	88.3	n	n
Cc1cc(/C=C2\SC(=S)NC2=O)c(C)n1C1CC1	n	n	n	n	x
Cc1ccc(C)c(NC(=O)c2cc(-c3ccccc3)nn2-c2ccccc2)c1	64	n	n	n	n

Screening data deposited in PubChem BioAssay by several laboratories.
